This is an account of results in ChEMBL document CHEMBL3988442, “University of Dundee, Small-Polar-MMV Screening Library” (2021).

The whole screen tested about 48,000 compounds, of which about 13,000 (27%) showed an effect of 50% or more. Some of the results follow.

The test system of the test is Wolbachia pipientis. Put plainly: Anti-Wolbachia Cell-Based Screen. It is filed as functional. Also on record: scale not given: in the data most compounds retested in dose-response had high values. Particulars: 5 µM.
With `CNC(=O)C1Cn2ccnc2C2(CCN(C(=O)c3ccoc3C)CC2)O1.O=C(O)C(F)(F)F` (centres undefined), the “Percent Effect” value is listed as 5.988%.
Next, `CC(=O)N(Cc1ccsc1)c1ccccc1`: -9.96%; `N[C@@H]1CCN(Cc2ccccc2CS(=O)(=O)c2ccccc2)C[C@H]1O`: -11.48%; `COCCNC(=O)[C@]12COC[C@H]1CN(C1CCOCC1)C2`: -42.69%.
For the compound `CCc1ncc(C(=O)NC(C)(C)C(=O)OC)s1`, the “Percent Effect” value is listed as -4.518%.
Take `Cc1ccc(C(=O)Nc2ccc(N3CCCC3)cn2)cc1C`: the “Percent Effect” value is reported as -19.47%.
Next, `N#CCC(=O)NCc1nnc2n1CCN(Cc1ccco1)C2`: -13.02%; `O=C(Cn1ccnc1)N1C[C@@H]2CC[C@H](Oc3ccc(Cl)cc3)[C@@H]2C1`: 109.7%.
Regarding `Cc1cc(N2CCCN(CCc3ccccc3)CC2)ccn1`, the “Percent Effect” value is 5.317%.
For `O=C(NC1CC1)N(CCc1ccccc1)C1CCOC1` (centres undefined), the “Percent Effect” value is -8.792%.
Turning to `CCc1c(C(=O)N2CCC3(CC(=O)NC3=O)C2)csc1C` (centres undefined), the “Percent Effect” value was determined as 4.433%.
Take `Cc1ccc(-n2cc(C(=O)N3CCCC(n4cccn4)C3)nn2)cc1` (centres undefined): the “Percent Effect” value worked out at 117.4%.
Turning to `O=C(c1coc(-c2ccccc2)n1)N1CCCC1`, the “Percent Effect” value is 6.616%.
In the case of `Cc1cc(CSCc2cc(C)on2)on1` it was -0.9382%; in that of `COc1ccc(-c2nc(C3CCNCC3)cc3c2ncn3C)cc1.Cl.Cl`, -43.66%; in that of `CNS(=O)(=O)c1ccc(CN(C)Cc2nc3ccc(F)cc3[nH]2)cc1`, 112.9%.
In the case of `COc1ccc(CNc2cnn(CC(F)F)c2)cc1` it was 98.47%; in that of `O=C(O)C(F)(F)F.O=C(O)C(F)(F)F.O=C(c1ccncc1)N1CC[C@@H]2CN(C3CCOCC3)CCO[C@@H]2C1`, 103.2%; in that of `CCc1nnc(C2Cc3ccccc3CN2Cc2nc(C)no2)o1` (centres undefined), 88.09%.
In the case of `CCN(Cc1cccc(Cl)c1)Cc1nc2c(cnn2C)c(=O)[nH]1` it was 6.587%; in that of `CN(C)C(=O)c1ccc2c(c1)N(C)C(CC(=O)NCCC(C)(C)C)CO2` (centres undefined), 1.305%.
Take `Cc1nnc(NC(=O)NCc2cc(F)cc(F)c2)s1`: the “Percent Effect” value is listed as 4.254%.
With `Cc1oc(NC(=O)C(C)N2CCN(C(=O)C3CC3)CC2)c(C#N)c1C` (centres undefined), the “Percent Effect” value is recorded as 9.3%.
In the case of `CCc1ncc(-c2cn(CCSc3ncn[nH]3)nn2)cn1` it was -12.01%.
Next, `COc1cccc(OCC2CCCN(c3cc(C(N)=O)ccn3)C2)c1` (centres undefined): 12.14%; `Cc1nn(C)c(C)c1NC(=O)CNC(c1ccccc1)C1CCC1` (centres undefined): -2.911%; `Cn1c(C(N)=O)cc2c1CN(C(=O)C1CCCN(C3CCCC3)C1)CC2` (centres undefined): -3.385%.
Next, `O=C(O)C(F)(F)F.O=C(O)C(F)(F)F.c1cncc(CN2CCOC(c3ncn4c(C5CC5)cccc34)C2)c1` (centres undefined): -19.22%; `COCCN1CCC(NCc2cccc(C)c2)C1` (centres undefined): 89.68%.
As for `CSCC[C@@H](CO)Nc1nc(-c2ccccn2)nc2c1c(C)nn2C`, the “Percent Effect” value is -12.31%.
In the case of `CC(CNC(=O)c1cccc(-n2cccn2)c1)Cn1ccnc1` (centres undefined) it was -7.057%.
In the case of `COCC(=O)N1CCN(C)C(=O)C(Cc2ccccc2-c2cccs2)C1` (centres undefined) it was 162.7%; in that of `CCc1cc(-c2nccn2-c2ccccc2CN2CCOCC2)on1`, 1.321%.
In the case of `Cn1c(NCC(O)c2ccc(F)cc2F)c(C#N)c(=O)n(C)c1=O` (centres undefined) it was -7.398%.
In the case of `Cc1cc(CN(C)c2nc(-c3ccccn3)nc3c2CCNCC3)n[nH]1`, the “Percent Effect” value is -2.668%.
Turning to `Cc1ccccc1-c1cncc(C2CCN(S(=O)(=O)N(C)C)CC2)n1`, the “Percent Effect” value stood at 110.9%.
In the case of `CC1(C)CN=C(N2CCN(CC3CCCCO3)CC2)S1` (centres undefined) it was 87.51%; in that of `CN1CCN(CC2CC2)C(=O)c2cnc(N3CCCC3)nc21`, -1.77%; in that of `CNC(=O)[C@@H]1C[C@@H](NC(=O)c2ccc(OC)o2)CN1Cc1sccc1C`, 3.708%.
`COCC(=O)Nc1ccccc1Sc1c(C)n[nH]c1C`: the “Percent Effect” value is recorded as -1.881%.
Next, `CC(C)(N)CN1CCC(c2nnc(CN3CCCC3)n2C2CC2)CC1`: -7.57%; `Cc1c(-c2c(-c3ccccc3)ncn2[C@H](CO)C(=O)O)cnn1C`: -0.2965%.
Take `CCc1nc(CNCC2CCCN2c2cc(NC)ncn2)cs1` (centres undefined): the “Percent Effect” value is 9.196%.
In the case of `CCc1nnc(CN(C)c2nc(C3CCCC3)nc3c2cnn3C)o1` it was -12.86%.
As for `CCN1CCN(C(=O)c2cccc(CN3CCOCC3)c2)CC1`, the “Percent Effect” value came to 97.52%.
With `CCC(CO)N(Cc1ccco1)Cc1c(C)nn(C)c1Cl` (centres undefined), the “Percent Effect” value amounted to 113.8%.
Take `CSc1ccc(OCCN2CCC(n3cncn3)CC2)cc1`: the “Percent Effect” value is recorded as 98.24%.
Turning to `O=C(c1ccncc1)N1CCN(c2ccc(F)cc2Cl)CC1`, the “Percent Effect” value is reported as 2.697%.
Next, `CCCN1C(=O)C2(CCCCC2)NC1c1c[nH]nc1-c1cccnc1` (centres undefined): -6.37%; `Cc1nn(C)c(C)c1C1CCCN1Cc1nc(-c2ccco2)oc1C` (centres undefined): -2.901%.
`CC(C1CCN(Cc2c(Cl)cncc2Cl)CC1)N1CCOCC1` (centres undefined): the “Percent Effect” value was determined as 1.146%.
Turning to `CCn1nc(C)c(CNC(=O)c2cn(CC3CCCO3)nn2)c1C` (centres undefined), the “Percent Effect” value is reported as 113.5%.
With `CCOc1ccc(OCC)c(NCc2cc(C)on2)c1`, the “Percent Effect” value was found to be -0.4612%.
Take `CC(=O)N1CCC(NC2(Cc3cc(CC(C)C)on3)COC2)CC1`: the “Percent Effect” value was 8.31%.
Next, `Cc1csc(CN(C)C(C)C(=O)N2CCc3ccccc3C2)n1` (centres undefined): 7.72%; `CSc1cccc(CNC(=O)C2CC(=O)N(C3CC3)C2)c1` (centres undefined): -14.89%.
Consider `O=C1CCCN1CCN1CCCC(c2ccn[nH]2)C1` (centres undefined), for which the “Percent Effect” value is 1.781%.
Next, `Cn1c(-c2ccccc2Cl)nc2cc(C(=O)NCC3(C)COC3)cnc21`: 7.504%; `CCOC(C(=O)N1CCn2c(CC)nnc2C1)c1ccccc1` (centres undefined): 26.72%; `Fc1cccc(CN2CCC3(CCCN3c3ncccn3)CC2)c1.O=C(O)C(F)(F)F`: 103.6%.
Next, `Cc1oc(C(=O)O)cc1S(=O)(=O)Nc1c(F)cccc1-n1cccn1`: -6.217%; `COCC(C)(C#N)NC(=O)COc1ccccc1` (centres undefined): -21.26%; `COCCN1CC(=O)N2CC[C@@H](O)C[C@H]2C1=O`: 111.7%.
Next, `CCN(CCC#N)Cn1ncc2cn(-c3ccccc3)nc2c1=O`: 15.78%; `c1ccc(COc2ccccc2NC2CCOCC2)nc1`: -16.72%; `O=C(CCn1ccc2ccc(Br)cc21)/N=c1\[nH]nc(C2CCCO2)s1` (centres undefined): 100.3%.
Regarding `CC(C)C(C)NC(=O)CN1CCSCC1` (centres undefined), the “Percent Effect” value is given as 15.54%.
Next, `Cc1cccc2cc(C(=O)N3CCSCC3)n(C)c12`: -17.56%.
Turning to `CCOC(C(=O)N1CCn2c(C)nnc2C1)c1ccccc1` (centres undefined), the “Percent Effect” value was -1.753%.
In the case of `COCCN1C(=O)CO[C@H]2CN(S(=O)(=O)c3ccccc3)C[C@H]21` it was 1.954%; in that of `Cc1cc(F)ccc1-n1cc(O)c(C(=O)NCC2(O)CCC2)n1`, 99.53%.
`CN(C)Cc1cc(=O)n2c(n1)CN(CC1CC1)CCC2`: the “Percent Effect” value was 1.173%.
`Cc1cc(C(=O)NCC2CCC3(CC2)OCCO3)[nH]n1`: the “Percent Effect” value is -25.64%.
In the case of `CC[C@H]1CN(S(C)(=O)=O)CC[C@H]1CC(=O)NCCOC` it was 0.9239%; in that of `CCc1ccsc1CNC(=O)CNC(=O)C(C)(C)C`, -1.133%.
Next, `COc1cccc2ccc(CN3CCN(c4cccnc4)CC3)nc12`: 1.116%; `CNC(=O)C1(CCCc2ccncc2)CCCN1` (centres undefined): -10.96%.
For the compound `O=C(c1ccoc1)N1CCc2ncc(Cn3cccn3)n2CC1`, the “Percent Effect” value is on record as 85.84%.
As to `O=C(O)C(F)(F)F.O=S(=O)(C1CC1)N1CCOCC2(CCN(c3ccccn3)C2)C1` (centres undefined), the “Percent Effect” value is reported as 8.73%.
In the case of `Cc1oncc1C(=O)N1CCC(O)(CN2CCOCC2)C(C)(C)C1` (centres undefined) it was 29.5%; in that of `Cc1nc(N2CCOCC2)nc(C)c1NC(=O)COc1ccccc1`, 15.56%.
Take `Cc1cccc(-c2ncc(CNC(C)CO)cn2)c1` (centres undefined): the “Percent Effect” value was -5.698%.
Next, `CC(C)[C@@H]1CN(c2ncc(F)cn2)C[C@H]1NS(=O)(=O)N(C)C`: 83.11%.
Next, `NC(=O)c1ccc(OCCCN2CCC3(CC2)OCCCC3O)cc1` (centres undefined): 101.3%; `CC(C)Cc1cc(C(=O)O)nc2[nH]c(=O)[nH]c(=O)c12`: 118.2%; `O=C(c1csc(-c2cccs2)n1)N1CCCC1Cn1cccn1` (centres undefined): 4.192%.
`Cn1ncc2c1C(COCC1CC1)CN(C(=O)Cc1ccsc1)C2` (centres undefined): the “Percent Effect” value is on record as 0.3372%.
In the case of `CC(C)c1ccc(-n2cc(O)c(C(=O)N3CCC(C(N)=O)CC3)n2)cc1` it was -5.795%; in that of `CCOCC(=O)N1CCCn2c(CN3CCOCC3)nnc2C1`, 89.68%.
Next, `CS(=O)(=O)N1CCCC12CCCN(C(=O)c1ccncc1)C2` (centres undefined): -13.2%.
`CN(c1ncccc1CNC(=O)c1cscn1)C1CCCCC1`: the “Percent Effect” value came out at -0.9499%.
For `CCc1cc(C(=O)NCC2CCN(Cc3cccc(C#N)c3)C2)on1` (centres undefined), the “Percent Effect” value was 4.535%.
For `Cc1cnn(CC2CCCCN2Cc2nccn2CC(F)(F)F)c1` (centres undefined), the “Percent Effect” value was determined as 101.7%.
Regarding `Cl.Cl.c1c(CN2CCCCC2)nc2n1CCNC2`, the “Percent Effect” value is 4.844%.
Next, `CC(C)C(=O)N1CCOC[C@H](Oc2ccc(C(F)(F)F)cc2)C1`: -12.72%; `O=C(NC1CCN(C2CC2)CC1)NC1CCOc2ccc(Br)cc21` (centres undefined): 24.64%.
As to `COc1cc(N2C[C@@H]3COC[C@]3(C(=O)NCc3ccccn3)C2)ncn1`, the “Percent Effect” value is recorded as -14.4%.
Regarding `CC(C)N1CC2(CCC1=O)CCN(C(=O)c1cccc(F)c1F)CC2`, the “Percent Effect” value is on record as -11.17%.
Next, `COc1ccccc1C(=O)N1CCN(CCc2scnc2C)CC1`: -5.378%.
